High-throughput results deposited in PubChem BioAssay by The Scripps Research Institute Molecular Screening Center.
Compounds with a hit are over-represented: about 3.4% of the library has one in this group of screens.
ADAM17 inh = ADAM17 inhibitors, primary screen, biochemical, QFRET; Disintegrin and metalloproteinase domain-containing protein 17 (Homo sapiens), P78536; recombinant ADAM17, EDANS/DABCYL FRET peptide cleavage; inhibition, % at 6.95 µM; hit rate 0.83% among 370,000; AID 720648, 2013;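 active = inhibition above the mean of compounds lying between control limits plus 3 SD, set per campaign, cut at about 8.5% in these data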;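 note: 0% = DMSO-only wells as the low control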
ADAM10 inh = human ADAM10 inhibitors, primary screen, biochemical, QFRET, HTS; recombinant ADAM10, EDANS/DABCYL FRET peptide cleavage, 3 h; Disintegrin and metalloproteinase domain-containing protein 10 (Homo sapiens), O14672; hit rate 0.62% among 370,000; inhibition, % at 7 µM; AID 720582, 2013;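 active = inhibition above a per-campaign cutoff equal to the mean of compounds falling between control-based bounds plus 3 SD, cut at about 20% in these data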;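 note: 0% = DMSO wells while the 100% control is not disclosed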
PLCb3 inh = human PLC-beta3 inhibitors, primary screen, biochemical, fluorescence | hit rate 0.18% among 370,000 | Purified PLC-beta3, fluorogenic substrate | AID 720704, 2013 | inhibition, % at 12.2 µM; in the data active = inhibition above about 11%;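 note: 0% = median of compound wells on plate and 100% = full blocker control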
PLCg1 inh = PLC-gamma1 enzyme inhibitors, primary screen, biochemical, fluorescence, purified enzyme; fluorogenic substrate; inhibition, % at 12.2 µM; hit rate 0.84% among 370,000; AID 720700, 2013; in the data active = inhibition above about 9.5%
HGIII-sPLA2 inh = human group III sPLA2 inhibitors, primary screen, biochemical, QFRET, BODIPY PC-A2 liposome substrate | QFRET BODIPY PC-A2 liposome hydrolysis, fluorescence | inhibition, % at 12.2 µM | hit rate 0.56% among 370,000 | AID 743126, 2013;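 active = inhibition above mean plus 3 SD of compounds lying within the high and low control bounds, cut at about 19% in these data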;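 note: 0% = median of test compound wells and 100% = no enzyme DMSO wells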
Target sequence (Q9NZ20 whole entry, looked up): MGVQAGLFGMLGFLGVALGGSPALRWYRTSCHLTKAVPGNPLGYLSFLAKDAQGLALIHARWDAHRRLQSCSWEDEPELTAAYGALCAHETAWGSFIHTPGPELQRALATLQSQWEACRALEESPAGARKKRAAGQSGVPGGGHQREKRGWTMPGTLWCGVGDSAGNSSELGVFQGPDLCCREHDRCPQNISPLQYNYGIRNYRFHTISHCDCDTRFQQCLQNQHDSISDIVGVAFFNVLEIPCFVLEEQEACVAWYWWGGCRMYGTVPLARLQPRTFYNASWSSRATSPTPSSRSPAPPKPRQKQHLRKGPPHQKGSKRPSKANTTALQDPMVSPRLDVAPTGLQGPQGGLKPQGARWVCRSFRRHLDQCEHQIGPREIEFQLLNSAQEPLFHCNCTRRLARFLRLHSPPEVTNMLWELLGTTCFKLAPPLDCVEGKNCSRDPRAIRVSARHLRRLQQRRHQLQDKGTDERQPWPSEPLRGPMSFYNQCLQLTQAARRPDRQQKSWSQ
proKLK7 act = proKLK7 zymogen activators, primary screen, biochemical, fluorescence intensity | activation, % at 7 µM | Kallikrein-7 (Homo sapiens), P49862 | hit rate 0.9% among 370,000 | purified proKLK7, EDANS-DABCYL substrate fluorescence; 100% is mature enzyme control, 0% vehicle;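 active = activation above the mean of all tested compounds plus 3 SD, computed per campaign excluding outliers beyond control limits, cut at about 13% in these data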
ADAM10 confirm = human ADAM10 inhibitors, confirmation, biochemical, QFRET, triplicate | shares compounds with ADAM10 inh | ADAM10 QFRET peptide cleavage, EDANS fluorescence | inhibition, % at 6.95 µM | hit rate 1% among 2,100 | AID 743208, 2013;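 active = inhibition above about 20% chosen separately for each screening run, limit read from the data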;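 note: 0% = DMSO wells and 100% = marimastat wells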
ADAM17 ctr = ADAM17 inhibitors, counter-screen for ADAM10 exosite inhibitor project, biochemical, QFRET, high throughput; shares compounds with ADAM10 inh; ADAM17 QFRET peptide cleavage, EDANS fluorescence; inhibition, % at 6.95 µM; hit rate 0.5% among 2,100; AID 743214, 2013;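 active = mean triplicate inhibition above the solvent-only control wells' mean plus 3 SD, cut at about 12% in these data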;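 note: 0% = DMSO wells and 100% = marimastat wells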
ADAM10 ctr = ADAM10 inhibitors, counter-screen for ADAM17 exosite inhibitor project, biochemical, FRET, human ADAM10 | hit rate 47% among 2,900 | recombinant ADAM10, EDANS/DABCYL FRET peptide cleavage, 3 h | shares compounds with ADAM17 inh | inhibition, % at 6.95 µM;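 active = mean inhibition over the triplicate runs exceeds the activity threshold set in the earlier primary screen, cut at about 20% in these data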;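 note: 0% = DMSO wells and 100% = marimastat wells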
ADAM17 confirm = ADAM17 inhibitors, hit retest, confirmation, biochemical, QFRET peptide cleavage. recombinant ADAM17, EDANS/DABCYL QFRET peptide cleavage. shares compounds with ADAM17 inh. AID 743257, 2014. inhibition, % at 6.95 µM. hit rate 65% among 2,900;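 active = mean inhibition across replicates above the hit cutoff set in the primary screen, cut at about 8.5% in these data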;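 note: 0% = DMSO wells and 100% = marimastat wells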
Starred values were filed as active, the others as inactive.

Screening CC(C)CNC(=O)OCc1cn(Cc2ccc(F)c(F)c2)nn1 returned ADAM17 inh 0, ADAM10 inh 4, PLCb3 inh -1, PLCg1 inh 3, HGIII-sPLA2 inh 5 and proKLK7 act -1.
C#CCN(C(=O)c1cc(COc2cccc(C(F)(F)F)c2)on1)C1CCCCC1 was read as ADAM17 inh 10*, ADAM10 inh 24*, PLCb3 inh -9, PLCg1 inh 1, HGIII-sPLA2 inh -8, proKLK7 act 0, ADAM10 confirm 8, ADAM17 ctr 3, ADAM10 ctr 55* and ADAM17 confirm 19*.
Screening Cc1cc(NC(=O)c2c(F)cccc2Cl)n(-c2nc3ccccc3[nH]2)n1 returned ADAM17 inh 10*, ADAM10 inh 30*, PLCb3 inh 0, PLCg1 inh 7, HGIII-sPLA2 inh -6, proKLK7 act -1, ADAM10 confirm 17, ADAM17 ctr 6, ADAM10 ctr 40* and ADAM17 confirm 17*.
For C=CCC[C@H](Cc1ccc(F)cc1)C(=O)OC[C@H](Cc1c[nH]c2ccccc12)NC(=O)[C@H](CC=C)CC(=O)N(CCO)Cc1ccccc1 the results were ADAM17 inh 12*, ADAM10 inh 24*, PLCb3 inh 7, PLCg1 inh 5, HGIII-sPLA2 inh -78, proKLK7 act 0, ADAM10 confirm 17, ADAM17 ctr 5, ADAM10 ctr 36* and ADAM17 confirm 18*.
`C#CCN1CC(N(C)CCO)CS1(=O)=O` (configuration not stated) gave ADAM17 inh 0, ADAM10 inh -2, PLCb3 inh 2, PLCg1 inh 2, HGIII-sPLA2 inh 6 and proKLK7 act 0.
`COc1cc(S(=O)(=O)N2CCN(Cc3ccc4c(c3)OCO4)CC2)c(C)cc1C` gave ADAM17 inh 5, ADAM10 inh 11, PLCb3 inh 0, PLCg1 inh 5, HGIII-sPLA2 inh 1 and proKLK7 act 0.
For Cc1ccc(S(=O)(=O)N(C)c2ccc(C(=O)Nc3cccc(C)n3)cc2)cc1 the results were ADAM17 inh 15*, ADAM10 inh 20*, PLCb3 inh -4, PLCg1 inh -2, HGIII-sPLA2 inh -23, proKLK7 act 1, ADAM10 confirm 1, ADAM17 ctr 0, ADAM10 ctr 10 and ADAM17 confirm 8.
For O=C(NCc1cc(C(F)(F)F)cc(C(F)(F)F)c1)C1CC(c2ccccc2C(F)(F)F)=NO1 (configuration not stated) the results were ADAM17 inh 17*, ADAM10 inh 31*, PLCb3 inh -2, PLCg1 inh -3, HGIII-sPLA2 inh 2, proKLK7 act 0, ADAM10 confirm 0, ADAM17 ctr 0, ADAM10 ctr 49* and ADAM17 confirm 25*.
For COc1cc(C(O)c2nc(-c3cccc(C(C)C)c3)cs2)ccc1F (configuration not stated) the results were ADAM17 inh 11*, ADAM10 inh 20*, PLCb3 inh 2, PLCg1 inh 4, HGIII-sPLA2 inh -1, proKLK7 act 0, ADAM10 confirm 6, ADAM17 ctr 2, ADAM10 ctr 24* and ADAM17 confirm 13*.
Screening C[C@@H](NC(=O)c1nc[nH]c1C(=O)N[C@@H](CCCCNC(=O)OC(C)(C)C)C(=O)OC(C)(C)C)c1ccccc1 returned ADAM17 inh 22*, ADAM10 inh 43*, PLCb3 inh 10, PLCg1 inh 8, HGIII-sPLA2 inh 4, proKLK7 act 0, ADAM10 confirm -1, ADAM17 ctr 0, ADAM10 ctr 37* and ADAM17 confirm 16*.
`O=C1NC[C@H](c2ccccc2)OC(=O)[C@H](Cc2ccc(F)cc2)CC/C=C/C[C@H]1CC(=O)N(CCO)Cc1ccccc1` gave ADAM17 inh 17*, ADAM10 inh 24*, PLCb3 inh 6, PLCg1 inh 6, HGIII-sPLA2 inh -31, proKLK7 act 0, ADAM10 confirm 3, ADAM17 ctr 1, ADAM10 ctr 22* and ADAM17 confirm 11*.
Screening O=S(=O)(N/N=C/c1cn(Cc2ccccc2)c2ccccc12)c1ccccc1 returned ADAM17 inh 9.6*, ADAM10 inh 24*, PLCb3 inh 1, PLCg1 inh 4, HGIII-sPLA2 inh -69, proKLK7 act -1, ADAM10 confirm 11, ADAM17 ctr 4, ADAM10 ctr 36* and ADAM17 confirm 19*.
`O=S(=O)(c1sccc1Br)n1c(CN2CCOCC2)nc2ccccc21` gave ADAM17 inh -2, ADAM10 inh -3, PLCb3 inh -1, PLCg1 inh 0, HGIII-sPLA2 inh -1 and proKLK7 act -1.
`O=C(Nc1ccc(C(F)(F)F)cc1)C1CCCCN1S(=O)(=O)c1ccccc1` (configuration not stated) gave ADAM17 inh 10*, ADAM10 inh 28*, PLCb3 inh -9, PLCg1 inh 5, HGIII-sPLA2 inh -10, proKLK7 act 0, ADAM10 confirm 4, ADAM17 ctr 1, ADAM10 ctr 15 and ADAM17 confirm 7.
